Source: PubChem (several laboratories)
This is a sample that favours compounds with a hit; in the whole collection about 2.7% have one here.
PfG6PD inh: PfG6PD (Plasmodium falciparum) enzyme inhibition; PfGluPho enzyme, NADPH resazurin-diaphorase fluorescence; inhibition, % at 20 µM; 0.78% of 350,000 active;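 active means inhibition reaching at least a set limit at 20 µM in the primary screen, cut at about 59% in these data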
FAS TE block: FAS thioesterase (human) inhibition. P49327. recombinant FAS-TE, OMFH fluorogenic substrate, fluorescence endpoint. inhibition, % at 15 µM. 0.67% of 360,000 active. AID 602261;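 active means compounds whose normalised, plate-corrected inhibition of enzyme fluorescence in the single-dose primary screen is 50% or more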
Neddyl block: cullin neddylation inhibition; P61081+Q13564; TR-FRET cullin neddylation, biochemical; calls only at 25 µM; 0.58% of 360,000 active; AID 651699; in the data active means inhibition above about 36%
proKLK7 act: activators of human kallikrein-7 zymogen; P49862; purified proKLK7, EDANS-DABCYL substrate fluorescence; 100% is mature enzyme control, 0% vehicle; activation, % at 7 µM; 0.9% of 370,000 active;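 active means activation above the mean of all tested compounds plus 3 SD, computed per campaign excluding outliers beyond control limits, cut at about 13% in these data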
FAS-TE conf: confirmation of human fatty acid synthase thioesterase inhibitors | shares compounds with FAS TE block | recombinant FAS-TE, OMFH fluorogenic substrate, fluorescence | inhibition, % at 15 µM | 45% of 2,300 active | AID 624325;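 active means compounds inhibiting the enzyme by at least 50% at 15 µM in any one of the replicates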
Hits are given with their value; n = inactive; x = no result shown.

SMILES | PfG6PD inh | FAS TE block | Neddyl block | proKLK7 act | FAS-TE conf
Cc1nn(-c2ccccc2)c(N2CCCC2)c1/C=N/Nc1ccc(S(=O)(=O)Nc2ccccc2)cc1[N+](=O)[O-] | n | 53 | n | n | n
CCOC(=O)c1sc(=S)n(-c2cc(F)ccc2F)c1N | n | n | n | n | x
Cc1ccccc1Cn1cc(S(=O)(=O)c2ccc(C(C)C)cc2)c(=O)c2cc3c(cc21)OCO3 | n | 62 | n | n | n
O=C(OCc1ccc(Br)cc1)c1cc([N+](=O)[O-])ccc1N1CCOCC1 | n | 73 | n | n | n
O=C(Cn1cc([N+](=O)[O-])ccc1=O)NCc1ccc(Cl)cc1Cl | n | 56 | n | n | 55
O=C(NCc1ccc(F)cc1)C1CCCN(c2nc3ccccc3o2)C1 (stereo not given) | x | x | x | n | x
CCOC(=O)C1=C[C@@H](CC)N(S(=O)(=O)c2ccc(C)cc2)[C@H]1c1cccc(Cl)c1 | x | n | n | n | x
CCCCOC(=O)Cn1c(=N)n(CCN2CCOCC2)c2ccccc21 | n | n | n | n | x
Cc1ccc(NC2(c3nnnn3-c3c(C)cccc3C)CCCCC2)cc1 | n | 54 | n | n | n
COc1ccc(NC(=O)c2cc(C3CCCCN3S(=O)(=O)c3ccc(C#N)cc3)on2)c(C)c1 (stereo not given) | x | n | n | n | x
COC(=O)[C@]1(Cc2ccccc2)N[C@H](c2ccc(-c3cccc(Cl)c3)c(OC)c2)[C@@H]2C(=O)N(C)C(=O)[C@@H]21 | n | 93 | n | n | n
O=S(=O)(c1ccc(-c2csc(-c3cccnc3)n2)cc1)N1CCOCC1 | n | 79 | n | n | 82
Cc1ccc(S(=O)(=O)N(Cc2ccccc2)c2ccccc2C(=O)Nc2ccccc2C(=O)NCc2ccco2)cc1 | n | 53 | n | n | n
O=C(OCc1cccc(Cl)c1)c1cc([N+](=O)[O-])ccc1N1CCOCC1 | n | 59 | n | n | n
O=C(NCCc1cccs1)C12CN(Cc3ccccc3)CC1C(c1cccc([N+](=O)[O-])c1)=NO2 (stereo not given) | n | 51 | n | n | n
CCC(C)NS(=O)(=O)c1ccc2[nH]c(=O)oc2c1 (stereo not given) | x | x | x | n | x
Cc1ccc(S(=O)(=O)c2cn(Cc3ccc(F)cc3)c3cc4c(cc3c2=O)OCO4)cc1 | n | 58 | n | n | n
CCN(CC)S(=O)(=O)c1cc(C(=O)O)c(Cl)cc1Cl | n | n | n | n | x
CC(C)(C)c1ccc(S(=O)(=O)/N=C2\C=C(NS(=O)(=O)c3ccccc3)C(=O)c3ccccc32)cc1 | n | n | n | n | x
COc1ccc(NC(=O)C(OC)c2ccccc2)cc1Cl (stereo not given) | n | n | n | n | x
O=c1cc2oc3cc(O)c(O)cc3c(-c3ccccc3[N+](=O)[O-])c-2cc1O | n | n | n | n | x
C[C@H](O)[C@@H]1CN2CCc3ccc(N4CCOCC4)cc3[C@@H]2C[C@@H]1N(C)C(=O)c1ccccc1F | x | x | x | n | x
O=C(COC(=O)c1cccc([N+](=O)[O-])c1)NC1CCCC1 | n | 61 | n | n | 68
CCN(C[C@H]1N[C@@](Cc2ccccc2)(C(=O)OC)[C@H]2C(=O)N(C)C(=O)[C@@H]12)S(=O)(=O)c1ccc(-c2ccccc2)cc1 | n | 52 | n | n | n
O=C(Nc1nnc(-c2ccc(F)cc2)o1)c1cccc([N+](=O)[O-])c1 | n | 56 | n | n | 54
SMILES | PfG6PD inh | FAS TE block | Neddyl block | proKLK7 act | FAS-TE conf
CCCNC(=O)C1(C)CCCN(C(=O)c2cc(C)nn2C(C)(C)C)C1 (stereo not given) | x | n | n | n | x
CN1CCN(C2=C(Cl)C(=O)N(C3CCCCC3)C2=O)CC1 | n | n | n | n | x
COC(=O)C1CN(Cc2ccc(C)cc2)CCS(=O)(=O)N1Cc1cn(Cc2ccc(OC)cc2)nn1 (stereo not given) | x | x | x | n | x
Cc1ccc(S(=O)(=O)Nc2ccc3c(c2)c2c(n3S(=O)(=O)c3ccc(C)cc3)CCCC2=O)cc1 | n | 51 | n | n | n
CCN1C(=O)[C@H]2[C@@H](c3ccc(-c4ccc(OC)cc4)c(OC)c3)N[C@@](Cc3ccccc3)(C(=O)OC)[C@H]2C1=O | n | 52 | n | n | n
Cc1nn(C)c(C)c1NC(=O)c1cc2nc(-c3ccco3)cc(C(F)(F)F)n2n1 | n | n | n | n | x
O=C(NCc1ccco1)C12CN(Cc3ccccc3)CC1C(c1cccc([N+](=O)[O-])c1)=NO2 (stereo not given) | n | 54 | n | n | n
COc1ccc(CCCC(=O)N/N=C/c2ccc(C)cc2)cc1 | n | n | n | n | x
C#CCOCCOCCOCCNc1nc(N2CCN(C(=O)CCCCCCCCCCNC(=O)[C@H](CCCCN)n3cc(CCCC(=O)O)nn3)CC2)nc(N2CCN(C(=O)CCCCCCCCCCNC(=O)[C@@H]([C@H](C)O)n3cc(C)nn3)CC2)n1 | n | n | n | x | x
CN(C(=O)COC(=O)c1cc([N+](=O)[O-])ccc1Cl)c1ccccc1 | n | 52 | n | n | 62
CCn1c(C)c(C(C)=O)c(N2CCN(C(c3ccccc3)c3ccccc3)CC2)nc1=S | n | 70 | n | n | 61
O=C(OCC(=O)N1CCN(c2ccccc2)CC1)c1cccc([N+](=O)[O-])c1 | n | 54 | n | n | 57
COc1ccc(NC(=O)COC(=O)c2ccc(S(=O)(=O)N3CCCCC3)cc2)c(OC)c1 | n | n | n | n | x
CCCCC(=O)Nc1nc(-c2ccc(S(=O)(=O)N3CCOCC3)cc2)cs1 | n | 88 | n | n | 91
Cc1cc(C)c(S(=O)(=O)ON2C(=O)c3ccccc3C2=O)cc1C | n | 91 | n | n | 95
O=C(COc1ccc([N+](=O)[O-])cc1Cl)NCCc1ccccc1 | n | n | n | n | x
CSc1ccc(CN2C(=O)C(F)(F)Oc3c(C(C)=O)cccc32)cc1 | x | 52 | n | x | 59
CCN1C(=O)[C@H]2[C@@H](c3ccc(C)cc3)N3C(=O)N(c4cccc(Cl)c4)C(=O)[C@@]3(CC(C)C)[C@H]2C1=O | n | n | n | n | x
CC(C)C[C@H]1COc2cc(Br)ccc2S(=O)(=O)N1Cc1cn(CCC2OCCCO2)nn1 | x | x | x | n | x
O=C(OCc1cccc(C(F)(F)F)c1)c1cc([N+](=O)[O-])ccc1N1CCOCC1 | n | 58 | n | n | 46
Cc1ccc(Cn2cc(CN3[C@@H](CC(C)C)COc4cccc(F)c4S3(=O)=O)nn2)cc1 | x | x | x | n | x
Fc1c(F)c(C(F)(F)F)c(F)c(F)c1N/N=C\c1cccs1 | n | 63 | n | n | 51
CC(=O)NNc1nc(-c2ccccc2)cs1 | n | 70 | n | n | 55
COc1ccccc1NS(=O)(=O)c1cccc(C(=O)N/N=C/c2c(C)nn(-c3ccccc3)c2N2CCCC2)c1 | n | 62 | x | n | n
CC(=O)Nc1ccc(C(CCCc2ccccc2)C2=CCCCC2)cc1 (stereo not given) | x | x | x | n | x
COC(=O)[C@]1(Cc2ccccc2)N[C@H](c2ccc(-c3ccc(F)cc3)cc2)[C@@H]2C(=O)N(C)C(=O)[C@@H]21 | n | 85 | n | n | n
